Compounds without any hit were thinned out: in the full panel of roughly 79,000, 15% have a hit. A number with no mark means an inactive call. The source made the active and inactive calls. Rule as the data show it: active = growth inhibition above about 70%; inactive = the rest.

A short description of assay [1]: NCI Yeast Anticancer Drug Screen. Data for the rad50 strain (AID 155).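 Also: 0% = growth of vehicle-only cultures of the same strain.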 Particulars: S. cerevisiae rad50 strain growth inhibition; at 50.0 µM; stronger effect = higher value. The procedure, abridged:
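Vehicle-treated cultures provide the reference for the growth inhibition reported for compound-exposed, repair-deficient yeast.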

A short description of assay [2]: NCI Yeast Anticancer Drug Screen. Data for the mec2-1 strain (AID 157). Particulars: S. cerevisiae mec2-1 strain, at 50.0 µM, stronger effect = higher value. The procedure, abridged: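 Mutant yeast (mec2-1) grown with compound; growth inhibition relative to vehicle control reported.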
Assay [3] is described as follows: NCI Yeast Anticancer Drug Screen. Data for the sgs1 mgt1 strain (AID 161).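 Also: 0% = growth of cultures given vehicle only.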 The conditions noted are these: S. cerevisiae sgs1 mgt1 strain, at 50.0 µM, stronger effect = higher value. The method, boiled down: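 This yeast growth screen uses a strain with defined DNA-repair lesions; compound-treated growth is compared with vehicle-treated growth.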
The nature of assay [4]: NCI Yeast Anticancer Drug Screen. Data for the cln2 rad14 strain (AID 165).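 Also: 0% = growth equal to vehicle treated cultures.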 Particulars: S. cerevisiae cln2 rad14 strain, at 50.0 µM, stronger effect = higher value. The method, boiled down:
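Readout is yeast growth inhibition versus vehicle-treated controls, using a strain with cln2 and rad14 alterations exposed to compound.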

A short description of assay [5]: NCI Yeast Anticancer Drug Screen. Data for the bub3 strain (AID 167). The conditions noted are these: S. cerevisiae bub3 mutant strain, at 50.0 µM, stronger effect = higher value. The method, boiled down: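 Mutant yeast screening strain plus compound; vehicle-treated cultures serve as the 0% inhibition reference.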
Assay [6] in a line: NCI Yeast Anticancer Drug Screen. Data for the mlh1 rad18 strain (AID 175). The conditions noted are these: S. cerevisiae mlh1 rad18 strain growth inhibition; at 50.0 µM; stronger effect = higher value. The method, boiled down: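 Genetically defined yeast (DNA repair-deficient) exposed to compounds; growth inhibition determined relative to vehicle.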

Consider `Nc1ccc2c(c1)-c1ccccc1C2O` (stereo unspecified), for which the growth inhibition is -1.2% in assay [1]; -19.1% in assay [2]; -37.8% in assay [3]; -60.9% in assay [4]; -17.1% in assay [5]; -16.4% in assay [6].
Regarding `CC1=c2c(oc3cc(O)c(Nc4c(C)cc(O)cc4O)c(C)c23)=CC(=O)C1=Nc1c(C)cc(O)cc1O`, the growth inhibition in assay [1] is 17.9%; in assay [2], 7.8%; in assay [3], 0.45%; in assay [4], -2.3%; in assay [5], -35%; in assay [6], 18.4%.
As to `CC(C)C1OC2OCCCC2C(C(C)C)O1` (stereo unspecified), the growth inhibition in assay [1] was 17.2%; in assay [2], -5.85%; in assay [3] it was 8.15%; in assay [4] it was -11.9%; in assay [5], -22.1%; in assay [6], 11%.
In the case of `COC1OC(C(C)O)C(O)C(O)C1O` (stereo unspecified), the growth inhibition in assay [1] is 23.6%; in assay [2], 19%; in assay [3], 10.2%; in assay [4] it was 14.9%; in assay [5], 4.65%; in assay [6], 1.5%.
In the case of `C[N+](C)(C)C12CCCCCC1SC2` (stereo unspecified), the growth inhibition was 15.6% in assay [1]; 6.7% in assay [2]; 9.55% in assay [3]; -26.6% in assay [4]; -16.1% in assay [5]; 5.1% in assay [6].
In the case of `CC(=O)Oc1cccc2c(/C=N/NC(N)=S)ncc(C)c12`, the growth inhibition in assay [1] was 87.6% (active); in assay [2], 78.3% (active); in assay [3], 86.7% (active); in assay [4], 83.5% (active); in assay [5] it was 84.6% (active); in assay [6], 90.3% (active).
For `CSC(=S)n1nc(C)c(N=Nc2ccccc2[N+](=O)[O-])c1C`, the growth inhibition in assay [1] is 26.5%; in assay [2], -2.85%; in assay [3], 0.15%; in assay [4], 5.05%; in assay [5] it was 7.95%; in assay [6] it was 7.75%.
`CC(=O)Nc1ccc(/C=C2\C(=O)Nc3ccccc32)cc1`: the growth inhibition was -15.4% in assay [1]; -20.1% in assay [2]; -23% in assay [3]; -11.8% in assay [4]; -8.5% in assay [5]; -5.9% in assay [6].
With `CC1CC(C)c2ccccc21` (stereo unspecified), the growth inhibition in assay [1] is 42.3%; in assay [2], 27.4%; in assay [3], 17.8%; in assay [4], 39.3%; in assay [5], 0.3%; in assay [6], 2.4%.
Consider `Cc1cc(C(=O)O)cc(C)c1N(C)Cc1cnc2nc(N)nc(N)c2n1`, for which the growth inhibition was 5.6% in assay [1]; -11.8% in assay [2]; 0.25% in assay [3]; 20.7% in assay [4]; 17.4% in assay [5]; -5% in assay [6].
Take `CC(C)=C/C(C)=N/NC(N)=O`: the growth inhibition in assay [1] was 7.9%; in assay [2], -4.55%; in assay [3], -24.3%; in assay [4], -19.1%; in assay [5], -19.8%; in assay [6], -32.2%.
On to `CCC1(CCCCCBr)OCCO1`, for which the growth inhibition in assay [1] is 13.9%; in assay [2] it was 12.6%; in assay [3], 19.6%; in assay [4] it was 10.2%; in assay [5], 14.8%; in assay [6], 7.9%.
Consider `CC(COc1ccccc1)OC=O` (stereo unspecified), for which the growth inhibition in assay [1] was 10.6%; in assay [2], -2.65%; in assay [3], 8.2%; in assay [4] it was -24.4%; in assay [5], -13.8%; in assay [6], 8.65%.
As for `Nc1ccc(C(=O)c2ccccc2)cc1Cl`, the growth inhibition in assay [1] was 60.7%; in assay [2], 35%; in assay [3], 56.4%; in assay [4], 6.75%; in assay [5] it was 36.2%; in assay [6] it was 36.1%.
With `O=C1CCC(N2C(=O)C3CCCCC3C2=O)C(=O)N1` (stereo unspecified), the growth inhibition was -0.2% in assay [1]; 12.3% in assay [2]; 18.9% in assay [3]; 1.7% in assay [4]; 8.5% in assay [5]; -14.5% in assay [6].
As for `CN(C)c1ccc(C=C2C(=O)CC(C)(C)CC2=O)cc1`, the growth inhibition was 12.5% in assay [1]; 10.2% in assay [2]; 23.1% in assay [3]; 16.1% in assay [4]; 5.85% in assay [5]; -8.4% in assay [6].
For `CCOC(=O)c1c(-c2ccc(OC)cc2)c(C#N)c(=S)n(C2OC(CO)C(O)C(O)C2O)c1-c1ccccc1` (stereo unspecified), the growth inhibition in assay [1] is 6.7%; in assay [2], -29%; in assay [3], -20%; in assay [4], -11.6%; in assay [5] it was -12.4%; in assay [6], 2.95%.
In the case of `Cc1c2ccccc2c(C)n2c1nc1cc3ccccc3cc12`, the growth inhibition was 9.8% in assay [1]; 11.9% in assay [2]; 11.8% in assay [3]; 8.55% in assay [4]; 4.65% in assay [5]; 28.6% in assay [6].
For `COc1cc2cccc(N=Cc3ccccc3Cl)c2cc1OC`, the growth inhibition in assay [1] was -8.7%; in assay [2] it was -7.4%; in assay [3] it was -11.3%; in assay [4], 27.9%; in assay [5] it was 8.55%; in assay [6], -3.8%.
For `N#Cc1c(-c2ccc(Cl)cc2)cn2c1[nH]c(=O)c1cc(Br)ccc12`, the growth inhibition in assay [1] is 6.45%; in assay [2], 0.95%; in assay [3], -18.4%; in assay [4], -12.6%; in assay [5] it was -3.4%; in assay [6], 14.4%.
Regarding `CC(=O)OC1CN(c2ccccc2)CC(OC(C)=O)CN(c2ccccc2)C1` (stereo unspecified), the growth inhibition in assay [1] is 38.5%; in assay [2], 3.95%; in assay [3], 38%; in assay [4], -24.4%; in assay [5], 2.1%; in assay [6] it was 31.8%.

For the origin of these results see PubChem BioAssay (NCI).
